Measured values as given in the supplement of paper PMC10849652.
About 8,800 targets were measured; listed, in parts, are those with a hit and a random draw of the rest. About 0.5% of all pairs of compound and target were hits. A number with no mark means an inactive call.

Columns and labels:
Assay in all cases: log2 fold change, soluble protein after heating vs DMSO (PISA); higher = thermal stabilisation; K562 lysate, 10 uM; active = over 0.2 and 3.5 SD of the protein, either way, in both replicates (recomputed)
[1] = compound: C1=CC=C(C=C1)[C@H](COC2=CC3=C(C=C2)NC(=O)N3)NC(=O)C4=CC=CN(C4=O)CC5=CC(=C(C=C5)F)F
Outline: (§1)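 Values give the log-two fold change in thermal stability against solvent controls, from duplicates. Crude K562 extract at 1 mg/mL protein, made by dounce homogenisation in PBS pH 7.4 with 1 mM MgCl2, was treated with 10 μM compound for 30 min. After 3 min heating across 48°C-58°C, aliquots were pooled, adjusted to 0.5% NP-40 at 4°C and centrifuged at 21,000xg for 90 min. The supernatant was measured by TMTpro 16plex LC-MS/MS with channel sums equalised.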

[2] = compound: CC1=C(SC2=C1C(=N[C@H](C3=NN=C(N32)C)CC(=O)N)C4=CC=C(C=C4)Cl)C
Outline: as §1

[3] = compound: CC1=C2C(=CC=C1)N=C(N(C2=O)C3=CC=CC=C3C)CN4C=NC5=C(N=CN=C54)N
Outline: as §1

[4] = compound: Cc1sc2c(c1C)C(c1ccc(Cl)cc1)=N[C@@H](CC(=O)OC(C)(C)C)c1nnc(C)n1-2
Outline: as §1

[5] = compound: c1ccc([C@@H]2C[C@H]2NC2CCNCC2)cc1
Outline: as §1

Chain of UniProt P21964 (P21964 whole entry, looked up): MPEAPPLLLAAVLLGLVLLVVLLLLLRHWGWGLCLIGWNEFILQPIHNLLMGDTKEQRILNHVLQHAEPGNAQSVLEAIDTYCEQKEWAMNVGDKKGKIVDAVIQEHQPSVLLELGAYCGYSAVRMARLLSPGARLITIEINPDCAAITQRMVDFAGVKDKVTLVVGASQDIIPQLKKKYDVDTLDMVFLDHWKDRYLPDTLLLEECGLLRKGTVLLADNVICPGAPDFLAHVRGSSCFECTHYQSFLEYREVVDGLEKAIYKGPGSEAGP
Chain of UniProt Q6PJW8 (Q6PJW8 whole entry, looked up): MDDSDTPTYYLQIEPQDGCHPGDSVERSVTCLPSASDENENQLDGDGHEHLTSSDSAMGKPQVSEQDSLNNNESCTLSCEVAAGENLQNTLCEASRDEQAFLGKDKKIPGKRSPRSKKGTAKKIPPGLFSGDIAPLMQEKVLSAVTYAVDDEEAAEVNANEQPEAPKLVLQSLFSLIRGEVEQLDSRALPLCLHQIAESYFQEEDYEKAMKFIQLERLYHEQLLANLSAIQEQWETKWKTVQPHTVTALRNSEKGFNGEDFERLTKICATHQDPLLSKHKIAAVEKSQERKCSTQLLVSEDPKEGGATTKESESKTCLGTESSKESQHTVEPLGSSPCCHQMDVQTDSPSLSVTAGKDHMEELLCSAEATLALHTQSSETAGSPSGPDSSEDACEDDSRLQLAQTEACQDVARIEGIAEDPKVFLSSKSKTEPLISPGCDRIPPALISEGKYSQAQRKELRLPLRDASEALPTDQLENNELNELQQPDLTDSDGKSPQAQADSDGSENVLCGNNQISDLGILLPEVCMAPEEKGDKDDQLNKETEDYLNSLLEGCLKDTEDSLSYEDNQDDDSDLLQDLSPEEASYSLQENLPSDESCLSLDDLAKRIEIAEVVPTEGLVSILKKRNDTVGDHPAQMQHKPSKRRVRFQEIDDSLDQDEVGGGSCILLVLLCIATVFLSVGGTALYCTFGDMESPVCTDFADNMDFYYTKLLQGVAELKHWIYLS
Chain of UniProt P26374 (P26374 whole entry, looked up): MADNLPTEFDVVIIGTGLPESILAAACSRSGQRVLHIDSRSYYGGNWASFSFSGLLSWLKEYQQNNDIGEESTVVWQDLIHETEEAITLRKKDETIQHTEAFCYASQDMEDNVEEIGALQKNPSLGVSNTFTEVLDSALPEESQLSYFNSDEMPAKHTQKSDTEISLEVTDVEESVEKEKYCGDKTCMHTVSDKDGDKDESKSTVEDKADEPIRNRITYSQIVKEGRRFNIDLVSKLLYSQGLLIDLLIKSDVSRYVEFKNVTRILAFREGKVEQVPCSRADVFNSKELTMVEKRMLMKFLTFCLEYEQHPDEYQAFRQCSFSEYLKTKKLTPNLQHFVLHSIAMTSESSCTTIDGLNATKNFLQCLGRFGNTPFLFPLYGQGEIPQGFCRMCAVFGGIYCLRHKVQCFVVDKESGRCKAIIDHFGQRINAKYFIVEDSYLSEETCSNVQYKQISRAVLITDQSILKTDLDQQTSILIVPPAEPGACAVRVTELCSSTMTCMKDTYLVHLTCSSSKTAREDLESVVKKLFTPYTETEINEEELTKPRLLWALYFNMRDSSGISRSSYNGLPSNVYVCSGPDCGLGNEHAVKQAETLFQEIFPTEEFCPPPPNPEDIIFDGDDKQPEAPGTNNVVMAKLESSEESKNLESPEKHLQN
Chain of UniProt Q8NI60 (Q8NI60 whole entry, looked up): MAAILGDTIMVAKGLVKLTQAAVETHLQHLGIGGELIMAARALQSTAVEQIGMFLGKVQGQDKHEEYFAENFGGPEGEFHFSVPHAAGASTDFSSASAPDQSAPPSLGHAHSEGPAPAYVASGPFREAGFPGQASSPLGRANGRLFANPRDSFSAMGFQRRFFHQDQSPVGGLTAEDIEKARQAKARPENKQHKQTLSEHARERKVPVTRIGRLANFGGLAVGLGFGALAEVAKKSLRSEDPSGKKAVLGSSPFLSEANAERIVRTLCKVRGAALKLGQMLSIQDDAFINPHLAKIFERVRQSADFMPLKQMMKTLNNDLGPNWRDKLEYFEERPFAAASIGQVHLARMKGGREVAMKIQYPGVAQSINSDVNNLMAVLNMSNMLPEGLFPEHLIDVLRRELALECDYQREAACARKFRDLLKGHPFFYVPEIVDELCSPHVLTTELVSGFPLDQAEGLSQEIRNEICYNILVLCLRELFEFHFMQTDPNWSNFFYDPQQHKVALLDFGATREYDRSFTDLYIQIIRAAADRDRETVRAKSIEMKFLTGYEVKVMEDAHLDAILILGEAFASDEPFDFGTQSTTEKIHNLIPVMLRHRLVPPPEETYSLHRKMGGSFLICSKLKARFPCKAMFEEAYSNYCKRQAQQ
Chain of UniProt P00374 (P00374 whole entry, looked up): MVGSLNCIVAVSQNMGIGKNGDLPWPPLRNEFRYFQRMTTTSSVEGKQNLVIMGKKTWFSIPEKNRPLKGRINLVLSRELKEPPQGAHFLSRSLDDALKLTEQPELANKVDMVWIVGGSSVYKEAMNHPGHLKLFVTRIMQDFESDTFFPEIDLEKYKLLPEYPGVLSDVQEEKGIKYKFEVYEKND
Chain of UniProt Q96KP4 (Q96KP4 whole entry, looked up): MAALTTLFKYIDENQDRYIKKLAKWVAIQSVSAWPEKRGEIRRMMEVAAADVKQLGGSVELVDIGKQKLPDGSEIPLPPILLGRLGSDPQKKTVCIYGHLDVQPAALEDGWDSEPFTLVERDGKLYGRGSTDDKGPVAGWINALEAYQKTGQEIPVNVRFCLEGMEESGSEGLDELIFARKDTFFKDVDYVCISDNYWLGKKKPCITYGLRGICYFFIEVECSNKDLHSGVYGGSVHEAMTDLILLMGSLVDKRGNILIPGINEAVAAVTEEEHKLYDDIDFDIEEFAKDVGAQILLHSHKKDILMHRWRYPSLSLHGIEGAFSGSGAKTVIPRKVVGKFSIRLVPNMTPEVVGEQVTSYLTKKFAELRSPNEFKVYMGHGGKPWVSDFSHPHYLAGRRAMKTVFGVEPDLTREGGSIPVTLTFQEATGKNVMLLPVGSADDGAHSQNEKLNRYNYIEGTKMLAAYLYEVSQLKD
Chain of UniProt P99999 (P99999 whole entry, looked up): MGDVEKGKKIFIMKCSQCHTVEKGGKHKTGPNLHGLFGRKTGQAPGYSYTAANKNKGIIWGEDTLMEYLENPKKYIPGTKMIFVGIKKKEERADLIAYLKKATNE
Chain of UniProt Q7Z460 (Q7Z460 whole entry, looked up): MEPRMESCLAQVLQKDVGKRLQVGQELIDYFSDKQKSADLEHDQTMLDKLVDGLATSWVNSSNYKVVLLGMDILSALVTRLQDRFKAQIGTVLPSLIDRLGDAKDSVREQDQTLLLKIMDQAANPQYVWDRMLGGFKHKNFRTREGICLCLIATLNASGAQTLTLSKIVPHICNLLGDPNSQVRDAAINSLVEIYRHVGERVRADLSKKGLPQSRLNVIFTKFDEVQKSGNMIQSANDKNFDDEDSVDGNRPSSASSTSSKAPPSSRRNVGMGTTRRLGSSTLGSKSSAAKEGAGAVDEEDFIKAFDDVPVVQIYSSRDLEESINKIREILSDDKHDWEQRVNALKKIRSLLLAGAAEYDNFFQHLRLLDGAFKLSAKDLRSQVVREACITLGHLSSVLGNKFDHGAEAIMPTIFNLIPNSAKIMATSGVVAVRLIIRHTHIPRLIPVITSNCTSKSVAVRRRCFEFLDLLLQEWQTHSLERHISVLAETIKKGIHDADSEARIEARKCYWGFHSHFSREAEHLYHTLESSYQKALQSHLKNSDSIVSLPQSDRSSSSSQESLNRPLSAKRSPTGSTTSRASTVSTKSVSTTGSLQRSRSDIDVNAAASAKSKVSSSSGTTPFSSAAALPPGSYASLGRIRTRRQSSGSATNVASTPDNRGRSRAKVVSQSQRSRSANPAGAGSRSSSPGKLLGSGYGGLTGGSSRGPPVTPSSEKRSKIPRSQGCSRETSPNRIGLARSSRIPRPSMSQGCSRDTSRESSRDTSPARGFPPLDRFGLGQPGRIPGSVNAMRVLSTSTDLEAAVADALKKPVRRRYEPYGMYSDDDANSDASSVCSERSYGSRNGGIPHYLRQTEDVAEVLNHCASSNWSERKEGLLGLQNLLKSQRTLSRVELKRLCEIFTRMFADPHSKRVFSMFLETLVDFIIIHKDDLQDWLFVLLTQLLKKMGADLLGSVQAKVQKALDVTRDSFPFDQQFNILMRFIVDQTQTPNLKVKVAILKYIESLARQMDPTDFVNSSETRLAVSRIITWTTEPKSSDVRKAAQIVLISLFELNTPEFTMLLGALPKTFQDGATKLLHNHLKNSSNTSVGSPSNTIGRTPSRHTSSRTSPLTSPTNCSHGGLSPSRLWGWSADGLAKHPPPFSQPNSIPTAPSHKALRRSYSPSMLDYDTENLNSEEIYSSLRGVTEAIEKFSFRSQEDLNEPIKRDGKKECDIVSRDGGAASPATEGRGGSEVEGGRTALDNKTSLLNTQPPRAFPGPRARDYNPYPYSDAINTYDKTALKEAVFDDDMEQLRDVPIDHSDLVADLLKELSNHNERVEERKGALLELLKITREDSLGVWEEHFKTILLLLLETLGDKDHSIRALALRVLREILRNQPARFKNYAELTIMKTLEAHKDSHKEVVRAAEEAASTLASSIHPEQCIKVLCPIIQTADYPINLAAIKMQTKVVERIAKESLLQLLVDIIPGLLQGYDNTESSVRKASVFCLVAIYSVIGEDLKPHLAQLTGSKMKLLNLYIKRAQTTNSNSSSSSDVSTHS
Chain of UniProt Q99828 (Q99828 whole entry, looked up): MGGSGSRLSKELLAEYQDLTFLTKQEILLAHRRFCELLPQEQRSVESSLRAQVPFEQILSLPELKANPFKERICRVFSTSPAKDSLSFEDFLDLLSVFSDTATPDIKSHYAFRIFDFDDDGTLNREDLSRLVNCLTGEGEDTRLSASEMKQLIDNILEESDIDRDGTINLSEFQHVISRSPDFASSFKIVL

In the case of CYCS (UniProt P99999), the log2 fold change [1] is reported as -0.013, the log2 fold change [2] is reported as 0.016 and the log2 fold change [3] is reported as 0.002. The log2 fold change [4] was 0.002 and the log2 fold change [5] was -0.01.

COL6A5 (UniProt A8TX70) was tested, and the log2 fold change [1] was 0.025, the log2 fold change [2] was 0.052 and the log2 fold change [3] was 0.089. It also gave a log2 fold change [4] of -0.061 and a log2 fold change [5] of -0.545.

COQ8A (UniProt Q8NI60) was tested, and the log2 fold change [1] was 0.048, the log2 fold change [2] was 0.065 and the log2 fold change [3] was 0.03. It also gave a log2 fold change [4] of 0.007 and a log2 fold change [5] of 0.

DHFR (UniProt P00374) showed a log2 fold change [1] of -0.024, a log2 fold change [2] of 0.024 and a log2 fold change [3] of 0.016. For the same target, the log2 fold change [4] was 0.031 and the log2 fold change [5] was 0.021.

CNST (UniProt Q6PJW8) was tested, and the log2 fold change [1] was 0.041, the log2 fold change [2] was 0.019 and the log2 fold change [3] was -0.018. The log2 fold change [4] was 0.004 and the log2 fold change [5] was -0.031.

In the case of CHEK2 (UniProt O96017), the log2 fold change [1] is reported as -0.02, the log2 fold change [2] is reported as -0.041 and the log2 fold change [3] is reported as -0.016. It also gave a log2 fold change [4] of 0.006 and a log2 fold change [5] of 0.014.

In the case of CLASP1 (UniProt Q7Z460), the log2 fold change [1] is reported as -0.019, the log2 fold change [2] is reported as 0.011 and the log2 fold change [3] is reported as 0.022. It also gave a log2 fold change [4] of -0.026 and a log2 fold change [5] of -0.007.

In the case of CXXC1 isoform 2 (UniProt Q9P0U4), the log2 fold change [1] is reported as 0.006, the log2 fold change [2] is reported as 0.07 and the log2 fold change [3] is reported as 0.032. It also gave a log2 fold change [4] of -0.173 and a log2 fold change [5] of 0.029.

With COG2 (UniProt Q14746) the log2 fold change [1] was -0.038, the log2 fold change [2] was -0.034 and the log2 fold change [3] was 0.054. It also gave a log2 fold change [4] of 0.001 and a log2 fold change [5] of 0.009.

With CIB1 (UniProt Q99828) the log2 fold change [1] was -0.128, the log2 fold change [2] was -0.272 (active) and the log2 fold change [3] was -0.039. The log2 fold change [4] was 0.023 and the log2 fold change [5] was 0.03.

In the case of CSNK2B (UniProt P67870), the log2 fold change [1] is reported as -0.02, the log2 fold change [2] is reported as 0.024 and the log2 fold change [3] is reported as -0.068. For the same target, the log2 fold change [4] was 0.03 and the log2 fold change [5] was -0.016.

COMT (UniProt P21964) showed a log2 fold change [1] of -0.007, a log2 fold change [2] of -0.01 and a log2 fold change [3] of -0.016. It also gave a log2 fold change [4] of 0.062 and a log2 fold change [5] of 0.054.

Target CYP24A1 (UniProt Q07973) has a log2 fold change [1] of 0.02, a log2 fold change [2] of 0.142 and a log2 fold change [3] of 0.096. The log2 fold change [4] was -0.136 and the log2 fold change [5] was -0.262.

CHML (UniProt P26374) was tested, and the log2 fold change [1] was 0.011, the log2 fold change [2] was -0.027 and the log2 fold change [3] was 0.01. It also gave a log2 fold change [4] of 0.016 and a log2 fold change [5] of -0.03.

CTPS2 (UniProt Q9NRF8) gave a log2 fold change [1] of -0.001, a log2 fold change [2] of -0.009 and a log2 fold change [3] of -0.008. For the same target, the log2 fold change [4] was 0.004 and the log2 fold change [5] was 0.

For DOCK7 (UniProt Q96N67), the log2 fold change [1] was 0.071, the log2 fold change [2] was 0.095 and the log2 fold change [3] was -0.017. For the same target, the log2 fold change [4] was -0.011 and the log2 fold change [5] was 0.012.

CUEDC2 (UniProt Q9H467) showed a log2 fold change [1] of 0.074, a log2 fold change [2] of 0.019 and a log2 fold change [3] of -0.017. The log2 fold change [4] was 0.013 and the log2 fold change [5] was 0.11.

Work on DLG3 isoform 2 (UniProt Q92796) yielded a log2 fold change [1] of 0, a log2 fold change [2] of -0.082 and a log2 fold change [3] of -0.085. For the same target, the log2 fold change [4] was 0.019 and the log2 fold change [5] was 0.048.

For CORO1A (UniProt P31146), the log2 fold change [1] was -0.024, the log2 fold change [2] was 0.021 and the log2 fold change [3] was 0.004. It also gave a log2 fold change [4] of 0.078 and a log2 fold change [5] of -0.019.

With CLPTM1L (UniProt Q96KA5) the log2 fold change [1] was -0.075, the log2 fold change [2] was 0.039 and the log2 fold change [3] was 0.04. For the same target, the log2 fold change [4] was -0.02 and the log2 fold change [5] was 0.022.

DERA (UniProt Q9Y315) showed a log2 fold change [1] of 0.025, a log2 fold change [2] of 0.012 and a log2 fold change [3] of -0.051. It also gave a log2 fold change [4] of 0.061 and a log2 fold change [5] of 0.209.

In the case of CNDP2 (UniProt Q96KP4), the log2 fold change [1] is reported as 0.017, the log2 fold change [2] is reported as 0.017 and the log2 fold change [3] is reported as -0.022. For the same target, the log2 fold change [4] was -0.006 and the log2 fold change [5] was -0.145.

CLASP2 isoform 3 (UniProt O75122) showed a log2 fold change [1] of 0.002, a log2 fold change [2] of -0.028 and a log2 fold change [3] of 0.079. It also gave a log2 fold change [4] of -0.003 and a log2 fold change [5] of -0.061.

COG5 isoform 2 (UniProt Q9UP83) showed a log2 fold change [1] of 0.034, a log2 fold change [2] of 0.045 and a log2 fold change [3] of -0.042. The log2 fold change [4] was -0.003 and the log2 fold change [5] was 0.033.
